Assay results reported in PubChem BioAssay (NCATS).
Inconclusive results are not listed. Calls of active or inactive are those of the source. Calls come from the whole dose curve; as a rule, active = well fitted inhibition curve with a large enough effect; inconclusive = small, poorly fitted or top-dose-only effect; inactive = flat fitted curve, though single readings scatter.

Legend:
Experiment in all cases: qHTS profiling for inhibitors of Plasmodium falciparum proliferation (AID 504749); note: nearly all actives have a fitted effect of over 60% in size
Conditions in all cases: P. falciparum in erythrocytes, SYBR Green DNA, 72 h; series mostly up to 28.7 µM
PC26 = system: PC26
Method in brief: (§1)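 P. falciparum-infected erythrocytes (0.3% parasitemia, 2.5% hematocrit) incubated with compound 72 h at 37 C, 5% CO2. Parasite DNA detected by SYBR Green after lysis, overnight at room temperature; normalised to 0.29 uM artemisinin and DMSO.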

PC49 = system: PC49
Method in brief: as §1

SC27B = system: SC27B
Method in brief: as §1

TAB109 = system: TAB109
Method in brief: as §1

TAB113 = system: TAB113
Method in brief: as §1

TAB165 = system: TAB165
Method in brief: as §1

W2 = system: W2
Method in brief: as §1

Measured: Potency
Potency is the fitted concentration of half-maximal effect.

ClC=C(Cl)Cl
inactive: PC26 | PC49 | SC27B | TAB109 | TAB113 | TAB165 | W2

C=CCN1CC[C@]23c4c5ccc(O)c4O[C@H]2[C@@H](O)C=C[C@H]3[C@H]1C5
inactive: PC26 | PC49 | SC27B | TAB109 | TAB113 | TAB165 | W2

CC[N+](C)(CC)CCOC(=O)C(O)(c1ccccc1)c1ccccc1
inactive: PC26 | PC49 | SC27B | TAB109 | TAB113 | TAB165 | W2

CCC1(c2ccccc2)C(=O)NC(=O)NC1=O
inactive: PC26 | PC49 | SC27B | TAB109 | TAB113 | TAB165 | W2

O=[N+]([O-])c1ccccc1
inactive: PC26 | PC49 | SC27B | TAB109 | TAB113 | TAB165 | W2

Clc1ccc(C2(Cn3cncn3)OCCO2)c(Cl)c1
inactive: PC26 | PC49 | SC27B | TAB109 | TAB113 | TAB165 | W2

CCCC(C)C1(CC)C(=O)NC(=O)NC1=O (configuration not stated)
inactive: PC26 | PC49 | SC27B | TAB109 | TAB113 | TAB165 | W2

C#CC(C)(O)CC (configuration not stated)
inactive: PC26 | PC49 | SC27B | TAB109 | TAB113 | TAB165 | W2

Oc1cccc[c]1[Hg][Cl]
active: PC26 12 µM | PC49 14.1 µM | SC27B 10 µM | TAB109 3.98 µM | TAB113 10 µM | TAB165 7.94 µM | W2 4.78 µM

COCC(C)N(C(=O)CCl)c1c(C)csc1C (configuration not stated)
inactive: PC26 | PC49 | SC27B | TAB109 | TAB113 | TAB165 | W2

O=C(OCCN1CCCCC1)C(O)(c1ccccc1)c1ccccc1
inactive: PC26 | PC49 | SC27B | TAB109 | TAB113 | TAB165 | W2
